# HIV RNase H inh-1 = blocks HIV-1 RNase H cleavage of RNA/DNA duplex; P04585; RT-RNase H RNA/DNA duplex cleavage, fluorescence; inhibition, % at 10 µM; 1.9% of 65,000 active; AID 565; in the data active = inhibition above about 50%
# HIV RNase H inh-2 = confirmation of HIV-1 reverse transcriptase RNase H inhibitors. inhibition, % at 10 µM. shares compounds with HIV RNase H inh-1. Recombinant RT RNase H, fluorescent RNA/DNA duplex cleavage. AID 651. 39% of 1,000 active; in the data active = inhibition above about 48%
# The depositor's hits bear a star. The full list was thinned out, with hits kept by preference.
SMILES,HIV RNase H inh-1,others
CCOc1ccc(OCC)c(NC(=O)C2CCCN(c3nc(C)cc(C)n3)C2)c1 (centres undefined),4,
O=C(Nc1cccc(NS(=O)(=O)c2ccc(S(=O)(=O)NC3CC3)cc2)c1)c1ccccn1,-5,
COc1cc(OC)cc(C(=O)N2CCC(N3CCCCCC3)CC2)c1,13,
CCOC(=O)c1sc(NC(=O)CSc2nnc(Cc3ccccc3)o2)c(C#N)c1C,90*,HIV RNase H inh-2=54*
CCc1ccccc1NC(=O)CN1C(=O)C2CCCN2c2ncc(Cl)cc21 (centres undefined),-3,
CCCOc1ccc(N2C(=O)C3ON(c4ccccc4)C(c4ccc(O)c(OC)c4)C3C2=O)cc1 (centres undefined),56*,
CCSc1nnc(NC(=O)c2cnccn2)s1,3,
CCOC(=O)c1sc(NC(=O)CSc2ccccn2)c(C#N)c1C,19,
O=c1c2cc(Cl)ccc2[nH]c(=S)n1Cc1ccco1,-32,
COCCCn1c(-c2ccsc2)nc2c1c(=O)[nH]c(=O)n2Cc1ccccc1,-2,
CN1CCC(N(C)CC(=O)Nc2cccc(Oc3ccccc3)c2)CC1,-6,
Clc1ccccc1-c1nn2c(-c3ccncc3)nnc2s1,87*,HIV RNase H inh-2=57*
CCOC(=O)c1c(NC(=O)c2noc3c2CCCC3)sc2c1CCCC2,-3,
CCCC(=O)Nc1ccc(N2CCN(CC)CC2)c(Cl)c1,81*,HIV RNase H inh-2=7
O=C(CSc1nnc(-c2cccs2)n1-c1ccccc1)NCc1ccc2c(c1)OCO2,-53,
CCOC(=O)CCc1c(C)nc(SCC(=O)O)c(C#N)c1C,70*,HIV RNase H inh-2=12
Cc1nn(C)c(C)c1NC(=O)CCSc1nc(-c2ccco2)cc(C(F)(F)F)n1,3,
CC(NC(=O)COc1ccccc1)C(c1ccccc1)N1CCN(C)CC1 (centres undefined),4,
CCOc1ccc(NC(=O)CN(c2cc(C)cc(C)c2)S(=O)(=O)c2c(C)noc2C)cc1,-3,
COc1ccc(OC)c(NC(=O)C2CC(C)=C(C)CC2C(=O)O)c1 (centres undefined),-6,
CCOCCCNCC(=O)N1CCN(S(=O)(=O)c2ccc(C)cc2)CC1,6,
COc1ccc(NS(=O)(=O)c2ccc(NS(C)(=O)=O)cc2)cc1,6,
COc1ccc(Br)cc1C1N2CC3(C)CN1CC(C)(C2)C3=O (centres undefined),-8,
COc1ccc(OC)c(CCNC(=O)CS(=O)(=O)Cc2nc(-c3ccc(C)cc3)oc2C)c1,-16,
Cc1cccc(N2CC34C=CC(O3)C(C(=O)O)C4C2=O)c1 (centres undefined),-8,
SMILES,HIV RNase H inh-1,others
Cc1nc2ccc(S(=O)(=O)NC(C(=O)NCc3ccco3)C(C)C)cc2s1 (centres undefined),1,
CCOC(=O)C1CCN(c2cc(=O)n(Cc3ccc(F)cc3)c(=O)[nH]2)CC1,-6,
CCOC(=O)Cc1csc(SCn2nnc3ccccc3c2=O)n1,-36,
O=C(CCn1cccc1)NCCc1ccc(Cl)cc1,-9,
COc1ccc2oc(=O)c(C(=O)N3CCN(C45CC6CC(CC(C6)C4)C5)CC3)cc2c1,-1,
COc1ccc(CC(=O)Nc2cccc(C(=O)O)c2C)cc1,4,
Cc1ccc(CNC(=O)CCS(=O)(=O)c2cc(Br)cc3c2N(C(=O)C2CC2)CC3)o1,2,
C=CCn1c(Cc2c[nH]c3ccccc23)n[nH]c1=S,54*,HIV RNase H inh-2=20
CCC(C)(C)n1nnnc1C(c1ccc(O)c(OC)c1)N1CCN(c2nc3ccccc3s2)CC1 (centres undefined),56*,HIV RNase H inh-2=42
COc1ccccc1NC(=O)CSc1nnc(CNC(=O)COc2ccc(Cl)cc2)o1,-13,
CCOC(=O)C1=C(c2ccccc2)N2CCN=C2S1,-50,
c1ccc2[nH]c(NCCCN3CCOCC3)nc2c1,-4,
CCOCCn1c(CN2CCOCC2)nc2c1c(=O)[nH]c(=O)n2C,2,
CC(C)Cn1c(SCC(=O)c2ccc(Cl)s2)nnc1-c1ccco1,-55,
Cc1nnc(SCC(=O)N2CCCCC2)s1,-9,
CCOc1ncccc1C(=O)OCc1cc(=O)n2c(n1)sc1ccccc12,7,
Cc1ccc(-n2c(SCC(=O)Nc3ccc4c(c3)OCO4)nnc2-c2cccs2)cc1,65*,HIV RNase H inh-2=29
O=C(CSc1ncnc2sc3c(c12)CCCCC3)NCc1ccco1,-12,
c1ccc(CCc2nn3c(Cc4ccccc4)nnc3s2)cc1,90*,HIV RNase H inh-2=20
CCOC(=O)N1CCN(S(=O)(=O)N(C)C)CC1,-3,
Cc1cccn2c(=O)c3cc(C(N)=S)c(=N)n(CCCOC(C)C)c3nc12,69*,HIV RNase H inh-2=9
COc1ccc(C2/C(=C(\O)c3cc(C)ccc3C)C(=O)C(=O)N2CCN(C)C)cc1OC (centres undefined),-2,
Cc1sc2nc(SCC(=O)NCc3ccco3)n(C)c(=O)c2c1C,-7,
COc1ccccc1N=c1oc2c(OC)cccc2cc1C(=O)NCc1ccco1,70*,HIV RNase H inh-2=72*
O=C1c2ccccc2C(=O)N1CSc1ncccn1,-105,
O=C(c1ccccc1S(=O)(=O)NCc1ccccc1)N1CCCC1,-16,
COc1ccc(C(=O)NCCCn2ccnc2)cc1,-9,

# Screening results (PubChem BioAssay)
